Source: PubChem
HSF-1 act: HSF-1 activators, primary screen, NIH3T3-HGL cells, MG132 stress, luminescence, single point | NIH3T3-HGL HSF-1 luciferase reporter, 8 h; 100% = twice DMSO control signal | activation, % at 9 µM | 1.7% of 300,000 active;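 active means mean replicate activation of at least 50% with a set share of replicates each reaching 50%; inconclusive means only one of those two conditions met; inactive means mean below 50% and too few replicates reaching it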;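 further: 0% = median of the neutral control wells and 100% = twice that signal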
dFosB act: activators of delta FosB homodimer, primary screen, biochemical, fluorescence polarization, TAMRA-CDK5 oligo, single point. Protein FosB (Mus musculus), P13346. purified delta FosB; percent of positive-control signal above neutral wells. activation, % at 25 µM. 0.99% of 340,000 active;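 active means mean activation above about 17%, with every replicate also reaching it, limit read from the data, passing the limit was not always enough; inconclusive means only one of the two conditions met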
Target sequence (P13346 whole entry, looked up): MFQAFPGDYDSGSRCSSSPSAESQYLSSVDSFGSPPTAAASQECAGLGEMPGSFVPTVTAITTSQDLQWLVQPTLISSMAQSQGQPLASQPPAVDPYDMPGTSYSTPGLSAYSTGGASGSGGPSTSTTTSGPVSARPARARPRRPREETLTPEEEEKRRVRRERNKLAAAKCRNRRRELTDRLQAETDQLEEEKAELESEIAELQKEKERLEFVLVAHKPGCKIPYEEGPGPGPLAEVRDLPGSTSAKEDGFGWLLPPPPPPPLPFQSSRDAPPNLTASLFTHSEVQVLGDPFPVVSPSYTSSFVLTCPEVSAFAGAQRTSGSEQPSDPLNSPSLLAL
Platelet DG rel: inhibitors of platelet dense granule secretion, primary screen, cell-based, MLPCN, human platelets | human platelet-rich plasma, SFLLRN dense granule ATP release, luminescence | inhibition, %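 (compounds screened at 7.5 µM in platelet-rich plasma)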 | 0.22% of 300,000 active;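 active means mean replicate score, as percent of positive control, at or above 50; inconclusive means mean below 50 but at least one replicate at or above 50; inactive means mean and every replicate below 50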
HSP90 inh: HSP90 inhibitors, primary screen, cell lysate, luminescence; Heat shock protein HSP 90 (rabbit reticulocyte lysate; luciferase refolding); Rabbit reticulocyte lysate, luciferase refolding luminescence, 3 h; inhibition, % at 5.6 µM; 0.91% of 290,000 active; AID 1789, 2009;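 active means inhibition above the screen-wide mean plus 3 SD, computed separately per campaign, cut at about 16% in these data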;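 further: 0% = DMSO wells and 100% = 60 µM geldanamycin wells; inhibitors lower the luminescence because luciferase stays unfolded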
HSF1 inh: HSF1 inhibitors in luciferase reporter cells, primary screen, cell-based, NIH3T3, luminescence | AID 2098, 2009 | activity change, negative = inhibition, % at 7.5 µM (by protocol) | NIH3T3-HGL HSE-luciferase, MG132-induced, luminescence 8 h; stronger effect = lower value | 0.77% of 300,000 active;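 active means more than half of replicate wells show activity change below -50%, luminescence cut by over half; inconclusive means some wells, but at most half, below -50%; inactive means no replicate well below -50%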;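 further: luciferase reports HSF-1 transcriptional activity via heat shock element; 0% = median of DMSO wells and -100% = zero luminescence signal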
MPTP block: mitochondrial permeability transition pore inhibitors, primary screen, biochemical, isolated mouse mitochondria, absorbance | Ca2+ swelling absorbance, 30 min | inhibition, % at 10 µM | 1.4% of 360,000 active;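 active means inhibition of 50% or more, scaled per plate between neutral and stimulator controls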;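 further: 0% = DMSO wells given calcium and 100% = 1 mM EGTA wells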
An asterisk follows results filed as active; ? = inconclusive; · = no result given. Hits are enriched below; roughly 4.9% of the tested compounds scored in any of these assays.

SMILES | HSF-1 act | dFosB act | Platelet DG rel | HSP90 inh | HSF1 inh | MPTP block
O=C(COC(=O)c1ccccc1NCCO)NCC1CCCCC1 | · | -1.6 | · | · | · | 3.9
COc1ccc(N2CC(NC(=O)N3CCc4ccccc43)CC2=O)cc1OC (stereo not drawn) | -1.9 | -0.1 | -0.1 | -7.8 | 4.0 | -0.7
CCc1nonc1NC(=O)c1oc2ccc(C)cc2c1C | 15.7 | 15.9 | -1.3 | -1.7 | 2.2 | 0.2
CC(=O)c1ccc(N2CCN(C(=O)c3n[nH]c4ccccc34)CC2)cc1 | 56.0* | -9.8 | -4.7 | -1.8 | 24.9 | -2.2
O=C(NC(=S)Nc1ccc2oc(=O)ccc2c1)c1cc2ccccc2o1 | -85.5 | -2.0 | -4.0 | 2.9 | -84.0* | 3.3
O=Cc1ccccc1OCCCOc1cccc2cccnc12 | 29.9 | -12.6 | -0.4 | 1.6 | 21.2 | 2.3
CCCn1c(NCc2cccc(OC)c2OC)nc2ccccc21 | -2.2 | -0.8 | 0.0 | 3.0 | 7.6 | 1.1
Cc1csc(NC(=O)Cc2c[nH]c3ccccc23)n1 | 63.2* | -0.8 | -0.2 | -3.3 | 33.4 | 0.0
O=C(NCCc1cccc(Cl)c1)c1cccs1 | 41.6 | -6.7 | -7.6 | -2.3 | 38.5 | 0.5
CC(=S)/C=C1\Sc2ccccc2N1C | -5.2 | -14.0 | 8.8 | 1.1 | 0.9 | -1.5
C[C@H](CO)N1C[C@H](C)[C@@H](CN(C)C(=O)Nc2ccc3c(c2)OCO3)Oc2ccc(NC(=O)Nc3ccc4c(c3)OCO4)cc2C1=O | · | -5.7 | · | · | · | 3.3
CCCCNC(=O)CN1C(=O)CSc2ccc(S(=O)(=O)N3CCOCC3)cc21 | · | · | · | · | · | 0.1
Cc1ccc(N(C)C(=O)CN(C)S(=O)(=O)c2ccc3c(c2)n(C)c(=O)c(=O)n3C)cc1 | -92.7 | -2.3 | -19.6 | 4.9 | -91.0* | 0.8
Cc1ccccc1-n1c(C)nc2ccccc21 | -60.9 | 1.3 | -0.2 | -2.9 | -52.5* | -0.5
CCCCSc1nc(C)cc(SCC(=O)N/N=C/c2ccccc2)n1 | 6.2 | -7.5 | -6.5 | 2.0 | -10.2 | 4.2
O=C(CCC(=O)Nc1cccc(C(F)(F)F)c1)NCC1CCCO1 (stereo not drawn) | -15.4 | -1.7 | 9.8 | 2.4 | -2.4 | -0.5
COc1ccccc1Cc1c(-c2cccc(Cl)c2)nc2ccc(C)cn12 | · | · | · | · | · | 1.2
CCOc1ccc(NCc2nnc(SCC(=O)Nc3cc(C)on3)n2-c2ccc(OC)cc2)cc1 | -82.6 | -5.0 | 4.6 | 0.2 | -79.6* | 4.5
N/C(=N/OC(=O)c1ccccc1Cl)c1nonc1N | 3.0 | 1.1 | 54.1* | -3.0 | -11.2 | -0.6
Cc1ccc(CNC(=O)C2(S(=O)(=O)c3ccccc3)CC=CC2)cc1 | 30.9 | -0.3 | -10.2 | -3.1 | 20.7 | -0.9
CCc1cccc(NC(=S)N(CCCOC(C)C)C2CCN(C(C)=O)CC2)c1 | 5.5 | 0.9 | 7.8 | -3.0 | -3.7 | -0.5
CC(C)Cn1c(/C=C/c2ccccc2)nc2ccccc21 | 88.6* | -2.8 | -7.4 | 3.5 | 52.6 | 2.0
CCC(=O)NC(=S)Nc1ccc(S(=O)(=O)N2CCN(C)CC2)cc1 | 78.9* | 1.6 | -12.7 | -0.1 | 25.0 | -0.6
Cc1ccc2nc(NCc3ccccc3)c(C=O)c(=O)n2c1 | 90.3* | 1.1 | -5.4 | 1.4 | 56.9 | -0.2
Cn1c(NC(=O)/C=C/c2ccc(Cl)c(Cl)c2)cc(=O)n(C)c1=O | 55.5* | 0.5 | -23.9 | -3.0 | 44.3 | 3.0
SMILES | HSF-1 act | dFosB act | Platelet DG rel | HSP90 inh | HSF1 inh | MPTP block
C[C@H]1NS(=O)(=O)c2ccc(Br)cc2O[C@H]1c1ccccc1 | · | -11.9 | · | · | · | 0.0
FC(F)(F)c1cccc(NC(=S)NNC(=S)Nc2ccc(Cl)cc2)c1 | 4.0 | · | -5.0 | 0.2 | 1.8 | ·
CSCCC(NC(=O)c1ccc([N+](=O)[O-])cc1Cl)C(=O)OCC(=O)C12CC3CC(CC(C3)C1)C2 (stereo not drawn) | 11.9 | -15.0 | -4.9 | 1.8 | -1.5 | 6.0
NC(=NCCc1ccc(Cl)cc1)NS(=O)(=O)c1ccccc1 | 0.1 | 1.8 | 13.7 | 0.4 | 2.4 | 1.4
Cc1nc(-c2ccccn2)sc1C(=O)Nc1ccc(F)cc1F | 70.1* | -8.5 | -0.2 | 0.8 | 40.0 | 1.5
Cc1nn(-c2ccccc2)c(C)c1/C=N/Nc1nc2ccccc2[nH]1 | 422.6* | 26.8* | 40.3 | 6.8 | 337.4 | 1.4
Cc1nc(NC(=O)CSC2=NCCS2)sc1C(=O)N(C)C | -7.0 | -2.0 | -0.1 | -1.5 | -1.2 | -1.3
